# Most compounds without a hit are left out; they make up all but 2.9% or so of the library.
# CF NFkB block – blocks PAF-induced NF-kB reporter in cystic fibrosis cells; KKLEB NF-kB-GFP reporter, GFP fluorescence overnight; inhibition, % at 5 µM; 0.86% of 360,000 active;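 active = at least 50% inhibition at 5 µM, scaled per plate between neutral and stimulator controls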;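 also: PAF is a Pseudomonas aeruginosa culture filtrate used as stimulus; plate controls were PAF-stimulated DMSO wells for no effect and unstimulated DMSO wells for full effect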
# HIF-2a block – blocks HIF-2a reporter activity. inhibition, % at 18.8 µM. 786-0 RCC cells HIF-2a reporter, luciferase luminescence, overnight. 0.72% of 360,000 active;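 active = inhibition of the luminescence signal of 40% or more relative to plate controls, in a single-dose primary screen at 18.75 µM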
# Shn3 inh set2 – Schnurri-3 reporter inhibition in Clone20 osteoblasts; Clone20 osteoblast Shn3 3'UTR firefly luciferase, 24 h; inhibition, % at 12.5 µM; 0.52% of 360,000 active;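 active = mean inhibition of at least 75% with every replicate also reaching 75%; inconclusive = mean inhibition at least 75% but some replicate below; inactive = mean inhibition below 75%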;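 also: 0% = median of neutral control wells and 100% = pilot-screen positive control compound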
# KKLEB tox – CF airway cell cytotoxicity counter-screen. activity change (cytotoxicity), % at 5 µM. 0.36% of 360,000 active. KKLEB CF airway cells viability, ATPlite luminescence, overnight; stronger effect = lower value; cells stimulated with P. aeruginosa culture filtrate. AID 602141;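 active = corrected activity change at or below -50% at 5 µM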
# LMP1 NFkB inh – inhibitors of Epstein-Barr LMP1-induced NF-kappaB reporter; inhibition, % at 12.5 µM; 0.69% of 350,000 active; AID 504558; LMP1-induced NF-kappaB luciferase reporter cells, luminescence; in the data active = inhibition above about 41%; inconclusive = no clear call, values can overlap the other calls;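 also: 0% = neutral control wells and 100% = reference inhibitor control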
# Peg3 promoter – inhibitors of Peg3 promoter; HeLa PEG-Prom luciferase reporter, luminescence, overnight; inhibition, % at 20 µM; 1.7% of 360,000 active;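 active = inhibition of at least 50% at 20 µM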
# Numbers without * were called inactive; ? = inconclusive; · = not tested or not shown; ! = not active in a repeat.
SMILES,CF NFkB block,HIF-2a block,Shn3 inh set2,KKLEB tox,LMP1 NFkB inh,Peg3 promoter
CCSC1=C(C#N)C(c2ccc(C)o2)CC(=O)N1 (centres undefined),5.9,9.1,-13.8,-0.6,48.7*,-0.5
O=C(Cn1nnc(-c2ccccc2Cl)n1)N/N=C/c1ccc(-c2cccc(Cl)c2)o1,32.6,5.8,-25.4,-29.1,-4.6,3.9
Cc1[nH]c2ccccc2c1-c1csc(NC(=O)CN2CCOCC2)n1,7.0,11.3,-30.6,-8.5,-3.8,12.9
CSc1cccc(CN2CCC(n3nccc3NC(=O)C3CC3)CC2)c1,6.4,6.3,2.8,-0.5,56.1*,6.7
Cc1ccc(/C=C/C(=O)NCc2cccs2)o1,-7.1,-35.3,25.4,-2.4,-15.5,-22.5
CCn1c(SCc2ccc([N+](=O)[O-])cc2)nnc1C(C)NC(=O)c1ccc(C)cc1 (centres undefined),19.3,17.8,5.1,-13.9,0.7,8.3
N=C(N)c1ccccc1,-10.7,-17.4,-8.7,-1.8,81.5*!,-15.5
CCN1C(=O)CC2CCCC1C2 (centres undefined),3.7,12.5,95.4*,-0.3,-1.6,10.7
C[C@H]1CN([C@@H](C)CO)C(=O)c2cccc(NC(=O)Nc3ccc(C(F)(F)F)cc3)c2O[C@@H]1CN(C)C(=O)Nc1ccc(F)cc1,6.0,-13.8,14.5,-7.3,-10.6,34.2
C/C(=N\NC(=O)C1CC1)c1ccc(Cl)c(Cl)c1,10.5,-101.6,-2.7,2.5,-6.7,-51.0
O=C(NCCc1ccccc1)c1ccc2nccnc2c1,-7.3,12.3,-20.8,0.3,50.2*,28.6
CCCNC(=O)OCc1cccnc1Sc1ccc(C)cc1,-3.9,-164.0,-18.4,17.2,-5.8,-93.8
COc1ccc(S(=O)(=O)N2CCCCC2)cc1NC(=O)CN(C)C1CCCCC1,-9.1,19.3,11.8,-4.1,12.2,22.6
O=C(/C=C/c1ccccc1)NC(NC(=S)Nc1cccc(O)c1)C(Cl)(Cl)Cl (centres undefined),20.6,16.0,12.2,-2.7,6.1,23.8
CNC(=O)c1[nH]cnc1C(=O)Nc1ccccc1,7.4,-62.5,5.6,7.6,11.3,-45.7
C=CC[C@@H](CC(=O)N(CCO)Cc1ccccc1)C(=O)N[C@@H](COC(=O)[C@@H](CC=C)Cc1ccc(F)cc1)Cc1c[nH]c2ccccc12,29.7,14.9,30.1,-5.6,6.7,43.3
O=C(Cc1ccc(Cl)cc1)NN1C(=O)c2ccccc2C1=O,5.3,23.7,6.5,6.1,-1.8,8.7
COc1ccc(-c2cn3nc4c(nc3n2)CCCC4)cc1,-16.9,-117.0,-15.8,8.5,62.3*,-214.5
O=C(c1nc2nc(-c3ccccc3)cc(C(F)(F)F)n2n1)N1CCCCC1,4.0,-7.4,11.0,2.2,-1.0,1.7
Cc1ccc(-n2ncc3c(N4CCN(c5ccccc5)CC4)ncnc32)c(C)c1,18.9,-65.2,80.4,-7.6,12.3,96.6*
Cn1nccc1C(=O)N/N=C/c1c(O)ccc2ccccc12,-30.2,-75.3,94.2*,-7.1,76.4*,25.4
Cc1cc(C)c(C)c(S(=O)(=O)N2CCN(c3ncnc4ccccc34)CC2)c1C,20.3,10.1,86.4*,2.6,22.8,42.9
CCn1nc(C(=O)Nc2nc(-c3ccccn3)cs2)c2ccccc2c1=O,-17.0,-4.3,78.7,-4.2,42.0*,51.0*
COc1ccc2c(c1)C(C)=CC(C)(C)N2S(=O)(=O)c1ccc(C)cc1,48.9,12.1,59.3,-26.8,2.8,30.6
Cc1nn(-c2ccc(F)cc2)c2nc(N)c(C#N)c(-c3ccc(O)c(O)c3)c12,9.6,23.5,16.2,-1.3,-3.1,40.8
SMILES,CF NFkB block,HIF-2a block,Shn3 inh set2,KKLEB tox,LMP1 NFkB inh,Peg3 promoter
Nc1nc(N)c2cc(Sc3ccc(Cl)cc3)ccc2n1,31.2,-55.6,79.0,-16.1,7.8,103.9*
O=C(Cc1ccccc1)NN1CCCCC1,-16.8,5.9,0.6,4.0,-3.8,4.0
CCOc1ccc(NC(=O)Cn2cc(C(=O)CC)c3ccccc32)cc1,-2.2,4.5,2.0,0.9,70.9*,15.8
O=C(Nc1c2ccccc2nc2ccccc12)C(Cl)(Cl)Cl,-84.7,14.8,-2.5,8.3,-11.0,96.4*
COc1ccc(-c2cc3ccccc3n2CC(O)CN2CCCCC2)cc1 (centres undefined),5.1,1.1,-28.4,6.7,-5.4,3.4
COc1ccc(NC(=O)c2cc(-c3ccncc3)nc3ccc(Br)cc23)cc1OC,-11.7,12.0,45.6,-11.3,1.0,94.4*
CCC(=O)OCC(=O)c1c(N)n(Cc2ccccc2)c(=O)n(C)c1=O,-3.8,2.5,7.4,-4.1,0.0,5.7
COc1cc2c(cc1OC)C(=O)CCC2,-9.1,6.4,-3.0,6.9,1.6,-7.0
CC[C@]12c3[nH]c4ccc(Cl)cc4c3CCN1C(=O)[C@@H](CC(=O)NCC13CC4CC(CC(C4)C1)C3)C[C@@H]2C(=O)N1CCN(C(=O)C2CC2)CC1,13.0,-64.9,66.3,-2.1,3.6,55.5*
CC(C)CNC(=O)COC(=O)c1c2c(nc3ccccc13)/C(=C\c1cccs1)CC2,14.6,-273.0,20.1,-18.5,-40.8,-89.5
CN1Cc2cccc3c2C(Cc2ccccc2S3)C1 (centres undefined),7.6,14.1,2.3,-3.7,1.5,8.1
CN(C)CCCn1c2c3ccccc3ccc2c2oc(=O)c3ccccc3c21,-132.3,-93.8,-83.9,15.7,-23.2,97.4*
CCNc1ccc(Br)cc(C(=O)/C=C/c2c(Cl)cccc2Cl)c1=O,-7.7,68.1*,56.6,5.2,61.1*,103.9*
O=C1c2ccccc2-c2nnc(-c3ccc(F)cc3)cc21,-10.5,-140.7,-26.1,-16.1,11.5,-11.4
O=C(CSCc1ccc(Cl)cc1)Nc1ccc(-c2nnc(-c3ccccc3)o2)cc1,39.6,-2.5,44.3,-41.9,-105.2,51.1*
CCOc1ccc(NC(=O)CN2C(=O)NC(CCSC)C2=O)cc1 (centres undefined),-16.2,8.5,11.0,-0.1,-9.7,9.2
CCOC(=O)c1ccc(NC(=O)CCS(=O)(=O)Cc2ccccc2)cc1,-1.6,13.3,-5.7,-8.9,-10.9,-3.3
